Binding signal and Kd data for 60 sequences are collected here from publication PMC5913336, “True equilibrium measurement of transcription factor-DNA binding affinities using automated polarization microscopy”.

Holding throughout (details): tags: N-GST (pGEX-6P-1, kept); dsDNA, one strand shown
The target of one test is T1, Croc (Drosophila melanogaster, UniProt P32027 54-175).
T1 sequence: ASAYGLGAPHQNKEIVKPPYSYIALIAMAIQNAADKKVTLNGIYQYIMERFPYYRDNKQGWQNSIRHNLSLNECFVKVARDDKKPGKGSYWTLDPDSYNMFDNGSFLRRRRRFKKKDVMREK
Put plainly: FP; 20 mM Tris-acetate pH 7.0, 50 "nM" NaCl as printed (probably mM), 0.01% Tween 20, 0.1 mM DTT; conventional titration.

Another test deals with T2, Ems (Drosophila melanogaster, UniProt P18488 373-462).
T2 sequence: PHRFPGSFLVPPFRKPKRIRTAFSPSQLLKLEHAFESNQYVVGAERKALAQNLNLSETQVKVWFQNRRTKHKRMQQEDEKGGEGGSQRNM
Put plainly: FP; 33 mM phosphate pH 7.0, 90 mM NaCl, 0.01% Tween 20, 0.1 mM DTT, 0.5% agarose; room temperature.

The target in the next test is T3, GATAe (Drosophila melanogaster, UniProt Q9VF00 512-604).
T3 sequence: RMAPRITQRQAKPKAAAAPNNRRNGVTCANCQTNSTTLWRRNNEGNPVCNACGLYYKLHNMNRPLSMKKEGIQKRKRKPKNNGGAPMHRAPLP
The test is described as above.

The target of another test is T4, Hkb (Drosophila melanogaster, UniProt Q9VN10 181-296).
T4 sequence: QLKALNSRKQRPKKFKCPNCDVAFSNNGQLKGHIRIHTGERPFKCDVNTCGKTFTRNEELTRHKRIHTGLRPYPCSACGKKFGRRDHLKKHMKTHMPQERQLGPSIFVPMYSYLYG
Described as above.

The target of a further test is T5, EcR (Drosophila melanogaster, UniProt P34021 251-348).
T5 sequence: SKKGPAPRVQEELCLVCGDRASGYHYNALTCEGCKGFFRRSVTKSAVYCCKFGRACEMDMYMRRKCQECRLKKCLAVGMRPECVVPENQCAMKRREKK
The test is described as above.

The next test has as its target Gsc (Drosophila melanogaster, UniProt P54366 267-356). The description is as above.
In the next test the target is T6, Optix (Drosophila melanogaster, UniProt Q95RW8 139-229).
T6 sequence: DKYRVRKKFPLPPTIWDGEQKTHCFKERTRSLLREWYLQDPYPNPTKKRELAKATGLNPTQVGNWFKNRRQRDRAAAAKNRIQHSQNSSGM
The test is described as above.

In another test the target is D (Drosophila melanogaster, UniProt Q24533 127-229). Described as above.
D, sequence (Q24533 127-229): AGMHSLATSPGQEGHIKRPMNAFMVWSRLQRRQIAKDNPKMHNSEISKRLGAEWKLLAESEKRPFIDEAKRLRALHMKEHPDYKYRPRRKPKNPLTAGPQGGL

By Kd is commonly meant the free concentration of one partner at which half of the binding sites on the other are occupied at equilibrium, for simple one-to-one binding. Read a low Kd as a tighter complex.

Gsc, sequence (P54366 267-356): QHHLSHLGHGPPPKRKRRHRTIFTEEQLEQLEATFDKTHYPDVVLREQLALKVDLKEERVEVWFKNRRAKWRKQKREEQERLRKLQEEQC

In the case of TTAGATCAATATA, the binding signal with Croc was 8.58 Kd / Kd of best base at the position.
As to GACGTAATTAGCTCA, the binding signal in the test with Ems was 1.01 Kd / Kd of best base at the position.
Same read-out and setting: the result for AACGTAATTAGCTCA reads 1.04 Kd / Kd of best base at the position.
As to CACGTAAGTAGCTCA, the binding signal in the test with Ems was 63.6 Kd / Kd of best base at the position.
On the same count and under the same terms, the result for CCCGTAATTAGCTCA reads 1.04 Kd / Kd of best base at the position.
Turning to CATGTTATCCAC, the binding signal in the test with GATAe was 3.95 Kd / Kd of best base at the position.
CATGTTATTTAC: the binding signal with GATAe was 15.3 Kd / Kd of best base at the position.
Same read-out and setting: the result for CGTGTTATCTAC reads 1.55 Kd / Kd of best base at the position.
Regarding CATGTTATCTTC, the binding signal with GATAe was 1.72 Kd / Kd of best base at the position.
On the same count and under the same terms, the result for CATGCTATCTAC reads 2.34 Kd / Kd of best base at the position; that for CATGTTACCTAC, 20.8 Kd / Kd of best base at the position; that for CATGTAATCTAC, 2.43 Kd / Kd of best base at the position.
On to AAGGGACGTGAT, for which the binding signal in the test with Hkb was 86.7 Kd / Kd of best base at the position.
For the sequence CATGTTGTCTAC, the binding signal with GATAe was 9.99 Kd / Kd of best base at the position.
On to CATCTTATCTAC, for which the binding signal in the test with GATAe was 1.22 Kd / Kd of best base at the position.
Same read-out and setting: the result for AATGTTATCTAC reads 1.68 Kd / Kd of best base at the position; that for CAAGTTATCTAC, 2.12 Kd / Kd of best base at the position.
Still for that read-out and setting: the result for CATGTCATCTAC reads 13.1 Kd / Kd of best base at the position; that for CATGTTATCTAG, 1.71 Kd / Kd of best base at the position.
Still for that read-out and setting: the result for CATGTTATCTAA reads 1.53 Kd / Kd of best base at the position; that for CATGGTATCTAC, 3.02 Kd / Kd of best base at the position; that for CATGTTATGTAC, 25.2 Kd / Kd of best base at the position.
With CATGTTATCGAC, the binding signal with GATAe was 2.3 Kd / Kd of best base at the position.
With CATTTTATCTAC, in the test with GATAe, the binding signal was 1.94 Kd / Kd of best base at the position.
On to CATATTATCTAC, for which, in the test with GATAe, the binding signal is 2.02 Kd / Kd of best base at the position.
Regarding CATGTTATCAAC, in the test with GATAe, the binding signal is 1.76 Kd / Kd of best base at the position.
With CATGTTATCTAT, the binding signal with GATAe is 1.52 Kd / Kd of best base at the position.
As for CCTGTTATCTAC, in the test with GATAe, the binding signal was 1.53 Kd / Kd of best base at the position.
The same measure, in the same setting: the result for CATGTTCTCTAC reads 42.3 Kd / Kd of best base at the position.
Still for that read-out and setting: the result for CACGTTATCTAC reads 1.57 Kd / Kd of best base at the position; that for CTTGTTATCTAC, 1.46 Kd / Kd of best base at the position; that for CATGTTAGCTAC, 25.2 Kd / Kd of best base at the position.
Same read-out and setting: the result for CATGTTATCTCC reads 1.58 Kd / Kd of best base at the position; that for CAGGTTATCTAC, 1.9 Kd / Kd of best base at the position.
For CATGTTAACTAC, the binding signal with GATAe was 9.8 Kd / Kd of best base at the position.
In the case of CATGATATCTAC, the binding signal with GATAe is 2.32 Kd / Kd of best base at the position.
Same read-out and setting: the result for GATGTTATCTAC reads 1.64 Kd / Kd of best base at the position; that for CATGTGATCTAC, 11.2 Kd / Kd of best base at the position.
Take AAGGGGCGTGTT: in the test with Hkb, the binding signal is 150 Kd / Kd of best base at the position.
With CATGTTATCTGC, the binding signal with GATAe is 1.67 Kd / Kd of best base at the position.
The same measure, in the same setting: the result for CATGTTATATAC reads 17.7 Kd / Kd of best base at the position.
In the test with GATAe, CATGTTATCTAC gave a Kd of about 7.3 nM.
In the case of CATGTTTTCTAC, the binding signal in the test with GATAe is 35.6 Kd / Kd of best base at the position.
The same measure, in the same setting: the result for TATGTTATCTAC reads 1.62 Kd / Kd of best base at the position.
For GAATGAGCCCTAC, the binding signal in the test with EcR was 12.7 Kd / Kd of best base at the position.
As to AATTAATGCGAT, the binding signal with Gsc is 9.37 Kd / Kd of best base at the position.
As to AGAGTGAGAGCT, in the test with Optix, the binding signal is 35.9 Kd / Kd of best base at the position.
The same measure, in the same setting: the result for AGAGTGATAGGT reads 4.85 Kd / Kd of best base at the position.
In the case of GACCCTTGTTCTTG, the binding signal with D was 32.5 Kd / Kd of best base at the position.
For the sequence AGAGTGATAGCG, in the test with Optix, the binding signal is 7.84 Kd / Kd of best base at the position.
Same read-out and setting: the result for AGAGTGAAAGCT reads 1670 Kd / Kd of best base at the position.
Regarding ATAGTGATAGCT, in the test with Optix, the binding signal is 1.01 Kd / Kd of best base at the position.
The same measure, in the same setting: the result for AGTGTGATAGCT reads 6.5 Kd / Kd of best base at the position.
Same read-out and setting: the result for AGAGTGCTAGCT reads 95.1 Kd / Kd of best base at the position; that for AGAGTGATCGCT, 9.37 Kd / Kd of best base at the position; that for AGAGTTATAGCT, 25 Kd / Kd of best base at the position.
On the same count and under the same terms, the result for AGAGTGATAACT reads 12.1 Kd / Kd of best base at the position.
For AGACTGATAGCT, in the test with Optix, the binding signal is 1.06 Kd / Kd of best base at the position.
The same measure, in the same setting: the result for GGAGTGATAGCT reads 2.35 Kd / Kd of best base at the position.
On the same count and under the same terms, the result for CGAGTGATAGCT reads 5.01 Kd / Kd of best base at the position.
